Consider ten compounds from PubChem BioAssay (EPA / NIEHS).

The nature of assay [1]: BSK_BT_PBMCCytotoxicity: PBMC Cytotoxicity Assessment in the BioMAP Diversity Plus: BT Assay (AID 2284225).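 Further: PBMC viability measured by Alamar Blue dye reduction fluorescence.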 As to conditions: primary human B cells with PBMC. The essentials:
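75,000 cells/well; cpd 1 h → SEB + TSST-1 (20 ng/mL final each) → 90 h → Alamar Blue 6 h → fluor. 546/580 nm. DMSO = neg. control/baseline.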

Read-out in assay [2]: Secreted IgG (sIgG), gene 3500
As to the kind of experiment: BSK_BT_sIgG: BioMAP Diversity Plus: BT Assay for Secreted IgG (sIgG) Biomarker Activity (AID 2284226). As to conditions: primary human B cells with PBMC. In outline: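 Secreted IgG from a human primary B cell–PBMC co-culture was measured by ELISA 24 hours after dosing, with DMSO defining baseline activity.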

The nature of assay [3]: BSK_BT_Bcell_Proliferation: Viability Assessment in the BioMAP Diversity Plus: BT Assay for B cell Proliferation (AID 2284227). The following applies: primary human B cells with PBMC. The essentials:
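SRB-based protein staining (0.1% SRB after 10% TCA fixation, 560 nm) quantifies proliferation in human B cells co-cultured with PBMC, 72 h post-dosing, with signal gain scored relative to DMSO negative control.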

Read-out in assay [4]: Interleukin 6 (IL6), IL6 (gene 3569)
As to the kind of experiment: BSK_BT_xIL6: BioMAP Diversity Plus: BT Assay for Interleukin 6 (IL6) Biomarker Activity (AID 2284228). As to conditions: primary human B cells with PBMC. The essentials: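 IL-6 secretion measured (Luminex xMAP) in human primary B cell + PBMC co-culture at 24 h of chemical exposure; DMSO served as negative control and activity baseline, with curves fitted for increase.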

Read-out in assay [5]: Interleukin 17A (IL17A), IL17A (gene 3605)
As to the kind of experiment: BSK_BT_xIL17A: BioMAP Diversity Plus: BT Assay for Interleukin 17A (IL17A) Biomarker Activity (AID 2284229). The following applies: primary human B cells with PBMC. The essentials:
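Human primary B cells plus PBMC, treated 24 h with chemicals; supernatant IL-17A quantified on Luminex xMAP beads. Gain of signal over DMSO control scored as activity.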

Read-out in assay [6]: Tumor necrosis factor (Homo sapiens) (UniProt P01375)
As to the kind of experiment: BSK_BT_xTNFa: BioMAP Diversity Plus: BT Assay for Tumor necrosis factor alpha (TNF-alpha) Biomarker Activity (AID 2284230). As to conditions: primary human B cells with PBMC. The essentials: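 Compounds were added to a B cell plus PBMC co-culture, and after 24 h secreted TNF-alpha was quantified with Luminex xMAP technology, with responses fitted upward from the DMSO control.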

Read-out in assay [7]: Vascular cell adhesion molecule 1 (VCAM1), VCAM1 (gene 7412)
As to the kind of experiment: BSK_MyoF_VCAM1: BioMAP Diversity Plus: MyoF Assay for Vascular cell adhesion molecule 1 (VCAM1) Biomarker Activity (AID 2284231). As to conditions: primary human lung fibroblasts. The essentials: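 VCAM-1 levels, lung fibroblasts, ELISA, 24 h exposure, increase scored relative to DMSO.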

Read-out in assay [8]: Collagen I, COL1A1 (gene 1277)
As to the kind of experiment: BSK_MyoF_CollagenI: BioMAP Diversity Plus: MyoF Assay for Collagen I Biomarker Activity (AID 2284238). As to conditions: primary human lung fibroblasts. In outline: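 Measured by ELISA: Collagen I from human lung fibroblasts 24 h after compound addition, analysed for signal gain with DMSO as baseline; overt toxicity read from SRB staining of parallel cultures at the same time.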

Read-out in assay [9]: Collagen III, COL3A1 (gene 1281)
As to the kind of experiment: BSK_MyoF_CollagenIII: BioMAP Diversity Plus: MyoF Assay for Collagen III Biomarker Activity (AID 2284239). The following applies: primary human lung fibroblasts. In outline: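 Multiplexed cell assay in lung fibroblasts, harvested at 24 h post-dose. Collagen III detected by ELISA, with positive-direction fitting relative to DMSO vehicle.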

The nature of assay [10]: CCTE_Mundy_HCI_Cortical_Synap_Neur_Matur_CellBodySpotCount: CCTE's Synaptogenesis and Neurite Maturation Assay in rat cortical cells for Cell Body Spot Count, Mundy Lab (AID 2284223). In outline: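 Chemicals were applied to AraC-treated rat primary cortical cells at DIV 7 and measured at DIV 12. Fixed cells were labelled for MAP2, synaptophysin and nuclei, and high-content imaging gave cell body synaptophysin spot counts per neuron relative to DMSO.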

The nature of assay [11]: CCTE_Mundy_HCI_hNP1_Pro_ResponderAvgInten: CCTE's Proliferation Assay in human neuroprogenitor cells, Mundy Lab (AID 2284224; active means hit-call score of the fitted dose curve at least 0.9, where 1 is the maximum). The essentials:
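Human neuroprogenitors (hNP1, WA09 lineage) receive test chemical after 40 to 44 hours of attachment. A four-hour BrdU pulse begins twenty hours later, followed by fixation and high content imaging; signal is referenced to DMSO controls.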

Assay [12] can be described thus: UKN4_HCS_LUHMES_cell_viability: Viability Assessment in the University of Konstanz (UKN) Leist Lab Neurite Outgrowth Assay in human LUHMES cells (UKN4) (AID 2284232). In outline:
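Human dopaminergic-model LUHMES neurons were exposed to chemicals for 24 h after a 2-day differentiation. Viability was scored by imaging Hoechst H-33342 staining, with activity fitted in both directions relative to DMSO controls.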

Assay [13] can be described thus: UKN2_HCS_IMR90_cell_viability: Viability Assessment in the University of Konstanz (UKN) Leist Lab Neural Crest Cell Migration Assay in human induced IMR90 Pluripotent Stem Cells (UKN2) (AID 2284233).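 Further: viability of neural crest cells differentiated from IMR90 iPSC measured by calcein-AM fluorescence imaging; cells exposed to compound for 24 h after a 24 h migration phase.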 In outline: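 iPSC-derived (IMR90) neural crest cells seeded around silicone stoppers on PLO/laminin/fibronectin; after 24 h migration in N2-S with EGF/FGF, chemical added for 24 h. Calcein-AM/Hoechst stained 30 min, high-content imaged; bidirectional fit versus DMSO.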

Assay [14] can be described thus: CCTE_Mundy_HCI_Cortical_NOG_NeuronCount: CCTE's Neurite Outgrowth Assay in rat cortical cells for Neuron Count, Mundy Lab (AID 2284236; active means hit-call score of the fitted dose curve at least 0.9, where 1 is the maximum;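 further: neurons counted by imaging betaIII-tubulin and Hoechst stained cortical cells; cells exposed to compound for about 48 hours before fixation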). The essentials:
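Read-out: neuron number by high-content imaging of betaIII-tubulin (Alexa Fluor-488) and Hoechst-labelled rat primary cortical cells.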

A short description of assay [15]: CCTE_Mundy_HCI_Cortical_NOG_BPCount: CCTE's Neurite Outgrowth Assay in rat cortical cells for Branch Point Count, Mundy Lab (AID 2284237).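 Further: branch points counted about two days after chemical exposure.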 The essentials: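 Measured 50.33 h after dosing, this morphology endpoint uses rat primary cortical cultures labelled for betaIII-tubulin. Branch points are quantified by high-content imaging, with DMSO as negative control and baseline.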

A short description of assay [16]: CCTE_Mundy_HCI_hNP1_Casp3_7: CCTE's Caspase-Glo 3/7 Assay in human neuroprogenitor cells for Apoptosis, Mundy Lab (AID 2284240). The essentials: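 Neuroepithelial-lineage stem cells from WA09 embryonic cells were treated with chemicals after 40–44 h of culture. Twenty-four hours later, caspase-3/7 activation was detected luminescently after a 30 min room-temperature reagent step, with DMSO as baseline.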

The nature of assay [17]: CCTE_Mundy_HCI_hNP1_CellTiter: CCTE's Cell Titer-Glo 2 Assay in human neuroprogenitor cells for Viability, Mundy Lab (AID 2284241; active means hit-call score of the fitted dose curve at least 0.9, where 1 is the maximum;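 further: a hit is a drop in ATP luminescence versus DMSO meaning reduced viability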). The essentials: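 Measures ATP content in human neural progenitors derived from WA09 embryonic cells. Read-out at 26.5 hours after dosing, with DMSO serving as the negative control and baseline.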
The nature of assay [18]: CCTE_Mundy_HCI_Cortical_Synap_Neur_Matur_NeuronCount: CCTE's Synaptogenesis and Neurite Maturation Assay in rat cortical cells for Neuron Count, Mundy Lab (AID 2284242; active means hit-call score of the fitted dose curve at least 0.9, where 1 is the maximum;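 further: neuron number from Hoechst nuclei and MAP2 staining by high-content imaging; hits reduce neuron count versus DMSO baseline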). The essentials:
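Imaging-based neuron count in rat cortical cultures after chemical exposure from DIV 7 to DIV 12, with AraC added at DIV 5. Activity is fitted relative to DMSO.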

Records with an inconclusive call do not appear. Active and inactive are the calls of the source. How the source made its calls, unless noted: active means hit-call score of the fitted dose curve at least 0.9, where 1 is the maximum; inactive means score below 0.9.

Sequence of Tumor necrosis factor (Homo sapiens) (P01375 whole entry, looked up): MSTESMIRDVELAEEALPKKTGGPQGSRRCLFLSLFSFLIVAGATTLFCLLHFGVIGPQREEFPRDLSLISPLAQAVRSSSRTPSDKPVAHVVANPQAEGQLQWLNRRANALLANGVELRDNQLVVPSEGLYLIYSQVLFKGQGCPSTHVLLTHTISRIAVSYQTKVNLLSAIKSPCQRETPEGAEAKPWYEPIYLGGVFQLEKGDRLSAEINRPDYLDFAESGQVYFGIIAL

On to `COC[C@H](C)N(C(=O)CCl)c1c(C)csc1C`, for which the result in assay [1], in assay [2], in assay [3], in assay [4], in assay [5] and in assay [6] was inactive. Further, the outcome in assay [7], in assay [8] and in assay [9] was inactive.

On to `Nc1ccc(-c2ccc(N)c(Cl)c2)cc1Cl`, for which the outcome in assay [1] and in assay [4] was inactive. Moreover, the AC50 in assay [2] was 6.09 µM (active); in [3] it was 20 µM (active); in assay [5], 12.8 µM (active); in [6], 20 µM (active); in assay [7] it was 20 µM (active); in [8], 13.7 µM (active). Further, the AC50 in [9] was 3.17 µM (active).

With `CCCCCCCCC(=O)NCc1ccc(O)c(OC)c1`, the result in assay [1], in assay [2], in [3], in [4], in [5] and in assay [6] was inactive. In addition, the result in assay [7], in [8] and in assay [9] was inactive.

In the case of `C(=NC1CCCCC1)=NC1CCCCC1`, the AC50 in assay [1] is 8.8 µM (active); in assay [2] it was 1.82 µM (active); in assay [3], 5.75 µM (active); in [4], 9.07 µM (active); in [5] it was 6.39 µM (active); in [6] it was 10.9 µM (active). Moreover, the AC50 in [7] was 11.8 µM (active); in assay [8], 5.82 µM (active); in [9], 7.83 µM (active).

In the case of `CCOP(=S)(OCC)Oc1ccc(S(C)=O)cc1` (stereo not given), the outcome in assay [1], in [2], in [3], in assay [4], in assay [5] and in assay [6] was inactive. For the same compound, the result in [7], in assay [8] and in assay [9] was inactive.

Turning to `C=C(C)C(=O)[O][Sn]([CH2]CCC)([CH2]CCC)[CH2]CCC`, the AC50 was 0.142 µM (active) in [10]; 0.249 µM (active) in assay [11]; 0.181 µM (active) in [12]; 0.272 µM (active) in assay [13]; 0.0826 µM (active) in assay [14]; 0.0846 µM (active) in assay [15]. Besides, the AC50 in assay [16] is 2.77 µM (active); in [17], 0.335 µM (active); in assay [18] it was 0.0547 µM (active).

On to `Oc1c(I)cc(I)cc1I`, for which the result in assay [1], in assay [2], in [3], in assay [4], in assay [5] and in assay [6] was inactive. The AC50 is 8.17 µM (active) in assay [7], 9.61 µM (active) in assay [8] and 3.97 µM (active) in [9].

As for `COP(=S)(OC)Oc1ccc(Sc2ccc(OP(=S)(OC)OC)cc2)cc1`, the result in assay [1], in assay [3], in assay [4], in assay [5], in assay [6] and in assay [7] was inactive. Besides, the AC50 in assay [2] was 28.9 µM (active); in assay [8], 28.7 µM (active); in [9] it was 28.6 µM (active).

For the compound `ClC1=C(Cl)[C@]2(Cl)[C@H]3[C@H]([C@H]4C=C[C@H]3C4)[C@@]1(Cl)C2(Cl)Cl`, the AC50 is 30.5 µM (active) in assay [1]; 7.53 µM (active) in [2]; 36.3 µM (active) in assay [3]; 20 µM (active) in assay [4]; 24.4 µM (active) in [5]; 33.1 µM (active) in assay [6]. Besides, the AC50 in assay [7] was 3.97 µM (active); in assay [9] it was 5.43 µM (active). Moreover, in assay [8], the outcome was inactive.

As for `CC(C)c1ccc(CO)cc1`, the outcome in [1], in [2], in [3], in [4], in [5] and in assay [6] was inactive. For the same compound, the result in assay [7], in assay [8] and in [9] was inactive.
